# In ChEMBL document CHEMBL1961873, “Compounds: GSK PKIS; Assays: Nanosyn kinase panel” (2012):
# Biological target: Mast/stem cell growth factor receptor Kit (Homo sapiens) (UniProt P10721)
# Settings: at 0.1 µM
# 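Further: values are mean inhibition of KIT, from the GSK PKIS dataset.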
# Chain of Mast/stem cell growth factor receptor Kit (Homo sapiens) (P10721 whole entry): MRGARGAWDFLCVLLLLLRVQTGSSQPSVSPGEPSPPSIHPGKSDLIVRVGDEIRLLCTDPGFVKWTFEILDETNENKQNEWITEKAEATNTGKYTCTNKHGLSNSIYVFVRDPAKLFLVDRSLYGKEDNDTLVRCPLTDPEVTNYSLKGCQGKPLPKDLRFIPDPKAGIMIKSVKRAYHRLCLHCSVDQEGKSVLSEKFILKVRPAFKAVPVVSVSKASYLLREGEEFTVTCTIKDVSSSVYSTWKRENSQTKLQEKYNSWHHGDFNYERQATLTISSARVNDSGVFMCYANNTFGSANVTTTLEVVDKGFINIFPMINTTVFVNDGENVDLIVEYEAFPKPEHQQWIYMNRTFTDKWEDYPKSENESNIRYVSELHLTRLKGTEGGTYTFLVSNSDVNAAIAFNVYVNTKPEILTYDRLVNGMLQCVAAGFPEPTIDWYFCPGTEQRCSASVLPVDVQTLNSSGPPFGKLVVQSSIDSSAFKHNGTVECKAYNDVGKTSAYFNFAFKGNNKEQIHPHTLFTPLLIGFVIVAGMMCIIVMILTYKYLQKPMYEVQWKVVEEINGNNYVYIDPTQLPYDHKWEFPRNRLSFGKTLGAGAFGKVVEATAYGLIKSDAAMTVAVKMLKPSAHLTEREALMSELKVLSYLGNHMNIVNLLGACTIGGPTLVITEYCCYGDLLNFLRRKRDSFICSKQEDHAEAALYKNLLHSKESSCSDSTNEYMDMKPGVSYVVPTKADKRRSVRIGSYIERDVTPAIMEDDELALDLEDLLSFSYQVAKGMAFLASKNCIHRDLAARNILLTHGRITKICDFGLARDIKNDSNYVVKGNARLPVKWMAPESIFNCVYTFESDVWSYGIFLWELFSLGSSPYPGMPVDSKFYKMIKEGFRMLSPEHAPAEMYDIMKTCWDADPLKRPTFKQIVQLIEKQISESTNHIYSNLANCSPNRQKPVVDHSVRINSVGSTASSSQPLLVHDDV
row,SMILES,inhibition [%]
1,ON=C1CCc2cc(-c3nc(C4CCNCC4)[nH]c3-c3ccncc3)ccc21,-3
2,CS(=O)(=O)Nc1cccc(-c2ccc3c(NC(=O)C4CC4)n[nH]c3c2)c1,-1.41
3,NS(=O)(=O)c1ccc(-c2cc3ccncc3cc2OCc2ccccc2)cc1,4.01
4,[O-][S+]1CCN(Cc2ccc(-c3ccc4ncnc(Nc5ccc(OCc6ccccc6)c(Cl)c5)c4c3)o2)CC1,1.98
5,N#Cc1c(NC(=O)c2ccccc2F)sc2c1CCCC2,-4.4
6,COc1cc2ncn(-c3cc(OCc4ccccc4S(C)(=O)=O)c(C#N)s3)c2cc1OC,5.42
7,NC(=O)c1cccc(Nc2nccc(Nc3cccc(F)c3)n2)c1,42.5
8,CN(C)C(=O)O[C@H]1CN[C@H](C#Cc2cc3ncnc(Nc4ccc(OCc5cccc(F)c5)c(Cl)c4)c3s2)C1,2.32
9,Cc1ccc(NC(=O)CC2CC2)cc1-c1ccc(C(=O)NCC2CC2)cc1,3.18
10,CN(C)c1cc2c(Nc3ccc4c(cnn4Cc4ccccc4)c3)ncnc2cn1,3.49
11,CN(c1ccc(NC(=O)Nc2ccc(OC(F)(F)F)cc2)cc1)c1ccnc(Nc2cccc(S(N)(=O)=O)c2)n1,37.5
12,CCS(=O)(=O)c1ccc(OC)c(Nc2ncc(-c3cccc(OC)c3)o2)c1,73.4
13,COc1cc(Nc2nccc(-c3cnn4ncccc34)n2)cc(OC)c1,96.2
14,O=C1Nc2ccc(-c3cccnc3)cc2C1=Cc1cc(Br)c(O)c(Br)c1,3.48
15,CN(C)C(=O)O[C@@H]1CN[C@@H](C#Cc2cc3ncnc(Nc4ccc(OCc5cccc(F)c5)c(Cl)c4)c3s2)C1,-1.17
